Screen size: about 100,000 compounds; about 770 (0.77%) were called active. Shown is part of a subset that was picked to be rich in actives. A number with no mark means an inactive call. Rule as the data show it: active = inhibition above about 50%; inactive = the rest.

By inhibition is commonly meant the share of the control response that was lost under treatment.

For the experiment, the target named is Gag-Pol polyprotein (Human immunodeficiency virus type 1 group M subtype B (isolate HXB2)) (UniProt P04585). In words: RNase H inhibition, HIV 1 Gag Pol polyprotein, FRET biochemical assay, screening (AID 372). To be noted: HIV-1 RT RNase H, FRET RNA/DNA substrate fluorescence; at 10 µM; stronger effect = higher value.
For `O=[N+]([O-])c1cc(C=Nn2c(-c3ccc(Cl)cc3Cl)n[nH]c2=S)ccc1Cl`, the inhibition is 37%.
For `O=C(COc1ccc(Br)cc1Cl)Nc1ccc2c(c1)OCO2` the value was 18%; for `Cc1ccc(N2C(=O)/C(=C/c3ccc(O)cc3)C(=O)NC2=S)cc1`, 6%.
For `Cc1ccc2nc(-c3ccc(NC(=S)NC(=O)c4ccc(C)c(C)c4)cc3)oc2c1` the value was 18%; for `COc1cccc(N2C(=O)/C(=C/c3ccc(O)c(OC)c3)SC2=S)c1`, 22%; for `CCCc1cc2c(-c3ccccc3)cc(=O)oc2cc1OCc1ccc(C(=O)O)o1`, 59% (active).
With `Cc1ccc(N2C(=O)c3ccc(-c4nc5ccccc5c(=O)o4)cc3C2=O)c(C)c1`, the inhibition is 5%.
For `O=C(NC1CCCCC1)c1cccc(C(F)(F)F)c1` the value was 11%; for `COc1cccc(/C=C2/SC(=S)N(CCC(=O)Nc3nnc(C)s3)C2=O)c1`, 7%.
As for `Cc1cc(OCC(=O)N2CCN(c3ccccn3)CC2)ccc1Br`, the figure is 24%; as for `COc1ccccc1N1CCN(/N=C/C=C\c2ccco2)CC1`, 8%.
As to `Nc1ccc(-c2ccc(N3C(=O)c4cccc5c(C(=O)c6ccccc6)ccc(c45)C3=O)cc2)cc1`, the inhibition was 51% (active).
For `Cc1ccc(-n2c(C)cc(C=C3C(=O)NC(=S)NC3=O)c2C)cc1C`, the inhibition was 19%.
As for `CCC1CCc2c(sc(NC(=O)c3cc([N+](=O)[O-])ccc3Cl)c2C(N)=O)C1` (stereo unspecified), the figure is 14%; as for `COc1cccc(COc2cc3oc(=O)c4c(c3cc2Cl)CCCC4)c1`, 12%.
For `O=C(Nc1nc2ccccc2n1Cc1ccc(Cl)cc1)c1ccc(Cl)cc1` the value was 11%; for `CCOC(=O)C1=C(C)NC(=S)NC1c1ccc(Cl)c(Cl)c1` (stereo unspecified), 7%.
As for `O=C(NC(=S)Nc1ccc(-c2nc3ccccc3s2)cc1)c1cccc(F)c1`, the figure is 34%.
As for `Cc1nn(CC(=O)Nc2ccc(Cl)cc2Cl)c(C)c1[N+](=O)[O-]`, the inhibition is 0%.
As for `Oc1ccc(N=Cc2ccc(O)c(O)c2)cc1`, the figure is 70% (active); as for `CCOc1ccc(NC(=O)CN(c2ccc(C)c(Cl)c2)S(C)(=O)=O)cc1`, 3%; as for `O=C(Nc1ccc(-c2nc3cc(Cl)cc(Cl)c3o2)cc1)c1ccc2c(c1)OCCO2`, 58% (active).
For `Cc1ccc2cc(C3=C/C(=C/c4cccc(Br)c4)C(=O)O3)ccc2c1` the value was 4%; for `COc1ccc2c(c1)-c1c(ssc1=S)C(C)(C)N2C(=O)c1ccccc1Br`, 27%; for `CCCOc1ccc(/C=C/C(=O)Nc2ccc(S(=O)(=O)Nc3ncccn3)cc2)cc1OC`, 61% (active).
For the compound `c1ccc(-c2onc3ccc(Oc4ccc5noc(-c6ccccc6)c5c4)cc23)cc1`, the inhibition is 19%.
For `Cc1cccc(OCCOC(=O)Nc2ccc(Cl)c(Cl)c2)c1` the value was 46%.
As for `COc1cc(OC)c(NC(=O)C(Cl)(Cl)Cl)cc1Cl`, the figure is 2%; as for `Cc1cc2nn(-c3ccc(Cl)cc3)nc2cc1NC(=O)c1cc(Cl)ccc1Cl`, 52% (active); as for `CC(C)(C)c1cc(CCC(=O)NCCO)cc(C(C)(C)C)c1O`, 0%.
For `NC(=O)c1c(NC(=O)c2ccc(S(=O)(=O)N3CCCCC3)cc2)sc2c1CCCC2` the value was 53% (active); for `CCN(CC)C(=O)C(=O)N/N=C/c1ccco1`, 5%; for `CCN(CC)c1ccc(N2C(=O)/C(=C\c3ccc(C)o3)SC2=S)cc1`, 3%.
For `Cc1ccc2[nH]c(=O)c(C(=O)/C=C\c3ccc(Br)cc3)c(-c3ccccc3)c2c1`, the inhibition is 28%.
As for `O=[N+]([O-])c1ccccc1C=Nc1cccc2ccccc12`, the figure is 6%; as for `COc1ccc(S(=O)(=O)N2CCN(CCN3C(=O)c4cccc5cccc(c45)C3=O)CC2)cc1`, 15%; as for `CCOc1ccc(C(=O)Nc2cccc(NC(=O)c3ccccc3Cl)c2)cc1`, 8%.
For `COc1ccc(C(Nc2ccccc2)P(=O)(OC(C)C)OC(C)C)cc1` (stereo unspecified) the value was 10%; for `O=C(N/N=C/c1ccccc1[N+](=O)[O-])c1ccc(O)c(O)c1`, 51% (active); for `Cc1ccc(S(=O)(=O)N/N=C/c2ccc(C(=O)O)cc2)cc1`, 0%.
As for `COc1ccc(N(CC(=O)NCCSCc2ccc(Cl)cc2)S(C)(=O)=O)cc1Cl`, the figure is 38%; as for `N=C1/C(=C/c2ccc(-c3cc(Cl)ccc3Cl)o2)C(=O)N=C2SC(c3ccccc3)=NN12`, 44%.
With `CCc1cc2c(=O)n(N)c(CCC(=O)O)nc2s1`, the inhibition was 6%.
As for `C=C(C)c1cccc(C(C)(C)NC(=O)NCc2ccco2)c1`, the figure is 9%; as for `CCCn1c(O)c(N=NC(=O)C2COc3cc4ccccc4cc3O2)c2ccccc21` (stereo unspecified), 34%.
As for `CCN1C(=O)/C(=C\c2ccc(O)c(OC)c2)SC1=S`, the figure is 36%; as for `CCCCOC(=O)c1ccc(NC(=O)COc2ccccc2Br)cc1`, 15%.
As for `CCOC(=O)c1c(C)oc2ccc(OC(=O)c3ccc(C)cc3)cc12`, the figure is 0%.
As for `Cc1ccc(C2(C)N(O)C(C)C(c3ccccc3)=[N+]2[O-])cc1` (stereo unspecified), the inhibition is 0%.
As for `COc1ccc(Cc2ccc(OC)cc2)cc1`, the figure is 5%; as for `Cc1cc(NC(=O)CSc2nnc3c4ccccc4n(C)c3n2)no1`, 4%.
For `COc1ccc(N(CC(=O)NCc2ccccn2)S(=O)(=O)c2ccccc2[N+](=O)[O-])c(OC)c1` the value was 4%; for `O=C(Nc1ccc(S(=O)(=O)N2CCOCC2)cc1)c1ccccc1Cl`, 0%; for `Cc1ccc(NC(=S)NC(=O)/C=C/c2ccccc2)cc1C`, 9%.
For `COc1ccc(C(=O)NC(=S)Nc2ccc3oc(-c4ccc(Cl)cc4)nc3c2)cc1[N+](=O)[O-]`, the inhibition is 44%.
For `O=S1(=O)CCC(NC(=S)N/N=C/c2ccc(Cl)c(Cl)c2)C1` (stereo unspecified) the value was 13%; for `COc1ccc(C(=O)NC(=S)Nc2ccc(C)c(Cl)c2)cc1[N+](=O)[O-]`, 5%.
As for `CCOc1ccc(/C=C(/C#N)c2ccc(Cl)cc2)cc1Cl`, the figure is 54% (active); as for `COc1cccc(OCCn2cc(C=C3C(=O)NC(=O)NC3=O)c3ccccc32)c1`, 12%.
As for `Cc1ccc2oc(-c3cccc(NC(=O)c4ccc(-c5ccc([N+](=O)[O-])cc5)o4)c3C)nc2c1`, the figure is 20%.
For the compound `CCOC(=O)C1=C(C)N=c2s/c(=C\c3ccc(-c4ccc(Cl)cc4)o3)c(=O)n2C1c1ccc(OC)c(OC)c1` (stereo unspecified), the inhibition is 13%.

These data come from PubChem BioAssay AID372 (MTDP, 2006).
